Experimental findings from PubChem BioAssay (NCI) are described below.

“And” between values parts separate entries of the source, which are not always exact repeats. Identical values can stand only once. Compounds without any hit were thinned out: in the full panel of roughly 83,000, 20% have a hit.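 Each cell line was grown in a 96-well plate and treated with one concentration of compound for 48 hours. Values below 10 were considered active.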 The source made the active and inactive calls.

For the assay, the system named is HT29 colon. The assay can be described thus: NCI-60 one-dose screen, 48 h (100 = growth as untreated, 0 = no growth, -100 = all killed). The following applies: 10 µM unless noted.
In the case of `Cn1c(=O)c2[nH]c(CCCCCCCCc3nc4ccccc4[nH]3)nc2n(C)c1=O`, the growth is 99% (inactive) and 85.6% (inactive).

For the compound `O=C1c2ccccc2C(=O)N1/N=C/c1ccc2c(c1)OCO2`, the growth was 94.3% (inactive). With `S=C1SCN(Cc2ccccc2)CN1Cc1ccccc1`, the growth was 65.4% (inactive). Turning to `Cc1ccc(-c2noc(CC(=O)c3ccc([N+](=O)[O-])cc3)n2)cc1`, the growth was 101% (inactive). Then `Oc1ccc(/C=C/c2ccccc2)cc1`, with 104% (inactive) and 84.8% (inactive); and `CC(=O)C(/C=N/C(N)=O)=C(/C)O`, with 101% (inactive).

As for `COC(=O)c1nc(N)nc(C(=O)OC)c1C(=O)c1ccc(OC)cc1`, the growth was 113% (inactive) and 68.2% (inactive).

Turning to `Cc1cc(O)c2c(c1)C(=O)c1cc(O)cc(O)c1C2=O`, the growth was 105% (inactive) and 99.6% (inactive). Regarding `C#CCN(C)Cc1ccccc1`, the growth was 108% (inactive) and 113% (inactive). Then `CCN(CC)CCCC(C)Nc1ccnc2cc(Oc3ccccc3)ccc12` (stereo not given), with 30.1% (inactive). Then `COc1ccccc1NC(=O)OCC#CCOC(=O)Nc1ccccc1OC`, with 100% (inactive) and 103% (inactive); and `Cc1cc(O)c(C(C)C)cc1S(=O)(=O)O` (tested in a mixture with another compound), with 100% (inactive) and -3.9% (active) and 109% (inactive); and `Oc1c(CN2CCCCC2)ccc2cccnc12`, with 66.6% (inactive) and 28.6% (inactive). On to `NS(=O)(=O)c1cc2c(cc1Cl)NC(C(Cl)Cl)NS2(=O)=O` (stereo not given), for which the growth was 101% (inactive) and 114% (inactive).

For the compound `COc1cc2nc(N3CCN(C(=O)C4COc5ccccc5O4)CC3)nc(N)c2cc1OC` (stereo not given), the growth was 71.4% (inactive) and 93.9% (inactive).
